Cycloheximide cs = affects cycloheximide protein synthesis inhibition readout, counter-screen. cell reporter, cycloheximide protein synthesis inhibition counterscreen. max response, %. hit rate 12% among 300,000; in the data active = max response mostly above about 13%, no sharp cut-off; inactive = mostly below about 14%; note: read at 38.3 µM for the half of the compounds with a filed dose
Pf growth 48h = inhibits P. falciparum growth in the first generation, 48 h; hit rate 5.9% among 310,000; P. falciparum luciferase growth in erythrocytes, 48 h; AID 504832; Potency, µM (top dose mostly 28.7 µM), usual class: inhibitors
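Luciferase-expressing P. falciparum in infected erythrocytes (2% hematocrit, 0.1% parasitemia final) in RPMI 1640/0.5% Albumax were exposed to compound for 48 hours at 37 C, 5% CO2; growth read as luminescence.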
SARS PLP yeast = inhibitors of SARS-CoV papain-like protease in yeast. hit rate 0.19% among 330,000. AID 485353. S. cerevisiae expressing SARS-CoV PLpro, growth rescue. Potency, µM (series often up to 32.9 µM), actives largely listed as activators; calls by dose curve; note: nearly all actives have a fitted effect of over 55% in size
AMA1-RON2 inh = inhibitors of Plasmodium falciparum AMA1-RON2 interaction. Potency, µM (highest dose often 58.2 µM), actives largely listed as inhibitors. AlphaScreen AMA1-biotinylated RON2 peptide binding. AID 720542. hit rate 0.2% among 360,000; note: nearly all actives have a fitted effect of over 45% in size
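AMA1 (3D7) with his tag at 25 nM final met compounds first, then biotinylated RON2 peptide at 25 nM; detection used donor plus acceptor beads, 10 µg/mL apiece, read by AlphaScreen after 30 min at room temperature.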
Shiga toxin inh = blocks Shiga toxin action in Vero cells. inhibition, % at 38.7 µM. Vero cells, Shiga toxin protein synthesis inhibition reporter. hit rate 9.2% among 290,000. AID 2315; in the data active = inhibition mostly above about 28%, no sharp cut-off; inactive = mostly below about 43%
Pf growth 96h = P. falciparum growth inhibition at 96 hour, primary screen for plastid delayed-death inhibitors. P. falciparum luciferase reporter growth, 96 h. hit rate 6.9% among 320,000. Potency, µM (doses to about 28.7 µM), hits mostly inhibitors. AID 504834
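Plates of compound plus infected erythrocytes (2% hematocrit, 0.05% parasitemia final) incubate 96 hours, 37 C, 5% CO2. Detection reagent added; reduced luminescence from the parasites' luciferase reporter flags inhibition.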
Numbers stand for hits; 0 = inactive; ? = inconclusive; - = not tested or not shown; + = active, no number. Shown are actives, neighbours in structure and some others; about 19% of the full set was active somewhere. Unless noted, calls come from the whole dose curve; as a rule, active = well fitted curve in the direction sought with a large enough effect; inconclusive = small, poorly fitted or top-dose-only effect, or another doubt; inactive = no such curve, though single readings can be large; an effect the other way counts as inactive or inconclusive.

SMILES | Cycloheximide cs | Pf growth 48h | SARS PLP yeast | AMA1-RON2 inh | Shiga toxin inh | Pf growth 96h
Cc1sc2c(c1C)CN(CCN1CCOCC1)CN2C(=O)c1ccccc1 | 19.9 | 0 | 0 | 0 | 0 | 0
CCC(C(=O)O/N=C(\N)c1cccc(C)c1)c1ccccc1 (stereo not given) | 24 | - | 0 | 0 | 0 | 0
Cc1ccc(Cl)cc1N1CCN(C(=O)CCS(=O)(=O)c2cccc3nonc23)CC1 | 0 | ? | 0 | 0 | 0 | 12µM
O=C(CSc1ccc(C(F)(F)F)cc1[N+](=O)[O-])N1CCOCC1 | 0 | 0 | 0 | 0 | - | ?
Cc1ccc(CSC2=Nc3ccccc3C3=NC(CCC(=O)NCc4ccco4)C(=O)N23)cc1 (stereo not given) | 0 | ? | 0 | 0 | 0 | 0
CCC(=O)N(CC(=O)Nc1sc(C)c(C)c1C(N)=O)C1CCCCC1 | 0 | 0 | 0 | 0 | 0 | 0
CCOC(=O)N1CCN(C(=O)C[C@@H]2C[C@@]3(C(=O)OC)CCCCC=C3N(CCc3ccc(OC)c(OC)c3)C2=O)CC1 | - | - | - | 0 | - | -
COc1ccc(NC(=O)c2c(NC(=O)Cc3ccccc3)sc3c2CCCC3)cc1 | 0 | - | - | - | 0 | -
COc1ccc(N(CC(=O)Nc2cc(C)ccc2C)S(=O)(=O)c2ccccc2[N+](=O)[O-])c(OC)c1 | 0 | 2.9µM | 0 | 0 | 0 | 0
Cc1[nH]n(C(C)(C)C)c(=O)c1Sc1ccccc1 | 0 | 0 | 0 | 0 | 0 | 12µM
O=C(NC1=NCCS1)c1ccccc1Br | - | - | - | 0 | - | -
COc1cc(CNC(C)C23CC4CC(CC(C4)C2)C3)cc(OC)c1OC (stereo not given) | 0 | 12µM | 0 | 0 | 0 | ?
CCOC(=O)N1CCN(C(=O)c2ccc3nc(C)sc3c2)CC1 | 0 | 0 | 0 | 0 | 0 | ?
Cc1ccc2sc(N(CCCN(C)C)C(=O)c3ccc(Br)s3)nc2c1C | 0 | ? | 0 | 25µM | 0 | ?
C[C@H](CO)N1C[C@H](C)[C@@H](CN(C)C(=O)NC2CCCCC2)Oc2ccc(NC(=O)C3CC3)cc2C1=O | - | - | - | 0 | - | -
CCOC(=O)CCCCCN1C(=O)c2cccc3cccc(c23)C1=O | 0 | 0 | 0 | 0 | 0 | 6.6µM
CC(C)CCNC(=O)C(=O)Nc1ccc2c(c1)N(S(=O)(=O)c1cccs1)CCC2 | - | 5.9µM | 0 | 0 | - | ?
CCn1c(=O)c(C(=O)NCCc2ccc(OC)c(OC)c2)c(O)c2ccccc21 | 0 | ? | 0 | 0 | 0 | 10µM
COc1cc(OC)c(-c2nc3c[n+](CC(=O)c4ccccc4)ccc3n2C)cc1OC | 0 | 1.9µM | 0 | 0 | 0 | ?
CC(C)(C)OC(=O)C[C@H]1C/C=C\C[C@H](CC(=O)N(CCO)Cc2ccccc2)C(=O)N[C@H](C(C)(C)C)COC1=O | - | - | 0 | 0 | - | -
COc1ccc(-c2cc(-c3nnc(COC(=O)CC4CC5CCC4C5)o3)c3ccccc3n2)cc1OC (stereo not given) | 0 | 9.3µM | 0 | 0 | 0 | 0
CC1(C)CN(c2cccc(Br)c2)C1=O | 0 | 0 | 0 | 0 | 0 | 0
Cc1cccc(/C(N)=N/OC(=O)Cc2ccccc2)c1 | 41 | 0 | 0 | 0 | 81 | ?
OCCC1CN(CCCc2ccccc2)CCN1CCc1ccccc1 (stereo not given) | 0 | ? | 0 | 0 | - | 10µM
CC(=O)c1c(N2CCN(c3ccccn3)CC2)nc(=S)n(-c2ccccc2)c1C | 0 | ? | 0 | 0 | 0 | 0
SMILES | Cycloheximide cs | Pf growth 48h | SARS PLP yeast | AMA1-RON2 inh | Shiga toxin inh | Pf growth 96h
COc1ccc(NC(=O)Nc2cccs2)cc1Cl | 39.3 | 0 | 0 | 0 | + | 0
Cn1c(SCC(=O)c2ccc3c(c2)OCCO3)nnc1C1CC1 | 17.6 | 0 | 0 | 0 | 43.7 | ?
Cc1ccc(NC(=O)C2CCCN(c3ncccn3)C2)cc1F (stereo not given) | 23 | 0 | 0 | 0 | 0 | 0
Cc1ccc(/C=N\NC(=O)COc2ccc(C)cc2[N+](=O)[O-])cc1 | 0 | ? | 0 | 0 | 0 | ?
O=C(Nc1ccc(S(=O)(=O)Nc2ncccn2)cc1)c1nn(Cc2ccccc2)c(=O)c2ccccc12 | 0 | 1.85µM | 0 | 0 | 0 | ?
COc1ccc(N2CCN(Cc3nc(-c4ccccc4)no3)CC2)cc1 | 0 | 0 | 0 | ? | 0 | ?
Cc1ccc(Cl)cc1NC(=S)N(Cc1ccccc1)Cc1cccnc1 | 0 | 10µM | 0 | 0 | 0 | 0
COC(=O)c1cc(-c2ccc(OC)c(OC)c2)on1 | 0 | 0 | 0 | 0 | 0 | ?
CN(CC(=O)Nc1ccc(F)c(F)c1F)C(=O)c1ccc(=O)[nH]c1 | 38 | 0 | 0 | 0 | 50 | 0
Cc1ccc(S(=O)(=O)N(C(=O)c2ccco2)c2cc3sc(=O)oc3c3ccccc23)cc1 | 0 | 10µM | 0 | 0 | 0 | 12µM
